Holding throughout (assay): NCI-60 one-dose screen, 48 h (100 = growth as untreated, 0 = no growth, -100 = all killed)
In one experiment the test system is DU-145 prostate. The conditions noted are these: 10 µM unless noted.
A further experiment deals with MALME-3M melanoma. The conditions noted are these: 10 µM unless noted.
In the next experiment the test system is MDA-MB-231 breast. The conditions noted are these: 10 µM unless noted.
For a further experiment, the system named is RXF 393 renal. The conditions noted are these: 10 µM unless noted.
The test system of another experiment is SF-268 CNS. The conditions noted are these: 10 µM unless noted.
Another experiment has as its system SF-295 CNS. The conditions noted are these: 10 µM unless noted.
The next experiment concerns SF-539 CNS. The conditions noted are these: 10 µM unless noted.
The test system of another experiment is UACC-257 melanoma. The conditions noted are these: 10 µM unless noted.
A further experiment deals with M14 melanoma. The conditions noted are these: 10 µM unless noted.
Another experiment relates to HCT-15 colon. The conditions noted are these: 10 µM unless noted.
The subject of another experiment is HT29 colon. The conditions noted are these: 10 µM unless noted.
The test system of the next experiment is SNB-75 CNS. The conditions noted are these: 10 µM unless noted.
Another experiment concerns SNB-19 CNS. The conditions noted are these: 10 µM unless noted.
Another experiment deals with U251 CNS. The conditions noted are these: 10 µM unless noted.
A further experiment concerns PC-3 prostate. The conditions noted are these: 10 µM unless noted.
The subject of another experiment is UACC-62 melanoma. The conditions noted are these: 10 µM unless noted.
In another experiment the test system is LOX IMVI melanoma. The conditions noted are these: 10 µM.
The test system of the next experiment is SK-MEL-28 melanoma. The conditions noted are these: 10 µM unless noted.
In a further experiment the test system is K-562 leukemia. The conditions noted are these: 10 µM unless noted.
For a further experiment, the system named is SK-MEL-5 melanoma. The conditions noted are these: 10 µM unless noted.

Compounds without any hit were thinned out: in the full panel of roughly 83,000, 20% have a hit.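 The endpoint reported here, percent growth, reads 100 for growth as untreated, 0 for no net growth and -100 for all cells dead.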 Unmarked numbers belong to inactive results. Activity calls are given as the source filed them. How the source made its calls: active means growth percent below 10; inactive means the rest.

The values that follow come from PubChem BioAssay (NCI).

For the compound `O=C(NNc1nc2cc(F)ccc2n2c(CN3CC4CNCC4C3)ccc12)c1ccncn1` (centres undefined), the growth is 42.1% in the experiment on DU-145 prostate; 22.5% in the experiment on MALME-3M melanoma; 27.5% in the experiment with MDA-MB-231 breast; 64.1% in the experiment with RXF 393 renal; 28.3% in the experiment with SF-268 CNS; 2.58% (active) in the experiment on SF-295 CNS. Besides, the growth in the experiment on SF-539 CNS is -10.3% (active); in the experiment on UACC-257 melanoma, 12.1%; with M14 melanoma, -15.6% (active); in the experiment on HCT-15 colon it was 28.9%; with HT29 colon it was 31.7%; in the experiment on SNB-75 CNS it was 49%. Besides, the growth in the experiment on SNB-19 CNS was 22.2%; with U251 CNS, 9.87% (active); in the experiment on PC-3 prostate, 32.6%; in the experiment on UACC-62 melanoma, -13.4% (active); in the experiment with LOX IMVI melanoma, 6.59% (active); in the experiment with SK-MEL-28 melanoma, 23.2%.
As for `CCOC(=O)C1=C(N)N(c2ccccc2)C2=C(C(=O)CC(C)(C)C2)C1c1ccc(Cl)cc1Cl` (centres undefined), the growth is 46% in the experiment on DU-145 prostate; 13% with K-562 leukemia; 27.9% in the experiment with MALME-3M melanoma; 21.2% in the experiment on RXF 393 renal; 52.1% in the experiment with SF-268 CNS; 23.6% with SF-295 CNS. Moreover, the growth in the experiment with SF-539 CNS is 33.3%; in the experiment with UACC-257 melanoma it was 35%; in the experiment on HCT-15 colon, 14%; in the experiment with SNB-75 CNS it was 41.2%; in the experiment with SNB-19 CNS it was 28.1%; in the experiment with U251 CNS, 27.6%. Also, the growth is 9.99% (active) with PC-3 prostate, -1.66% (active) in the experiment with SK-MEL-5 melanoma, 27.2% with UACC-62 melanoma and 51.3% in the experiment with SK-MEL-28 melanoma.
`O=C(/C=C/c1ccc(-c2ccccc2)cc1)c1nc2ccccc2n1Cc1ccc(F)cc1`: the growth in the experiment on DU-145 prostate is 54.4%; with K-562 leukemia, 21.7%; in the experiment on MALME-3M melanoma it was 0% (active); with RXF 393 renal it was 13.6%; with SF-268 CNS, 62.4%; in the experiment on SF-295 CNS, 40.4%. The growth in the experiment on SF-539 CNS was -15.9% (active); with UACC-257 melanoma, 49.5%; in the experiment with M14 melanoma it was 39.6%; in the experiment with HCT-15 colon it was 22.8%; in the experiment on SNB-75 CNS it was 49.2%; in the experiment with SNB-19 CNS, 44.6%. Moreover, the growth in the experiment on U251 CNS is 32.5%; in the experiment with PC-3 prostate it was 47.6%; in the experiment on SK-MEL-5 melanoma, 47.9%; in the experiment with UACC-62 melanoma, 38.2%; with SK-MEL-28 melanoma, 28.4%.
As to `N#Cc1c(-c2cccc3ccccc23)cc(-c2cccc(OCC(=O)O)c2)[nH]c1=O`, the growth is 105% in the experiment on DU-145 prostate; 94.2% with K-562 leukemia; 87.3% in the experiment with MALME-3M melanoma; 105% with RXF 393 renal; 96.6% in the experiment with SF-268 CNS; 101% in the experiment on SF-295 CNS. In addition, the growth in the experiment with SF-539 CNS was 95.5%; in the experiment with UACC-257 melanoma it was 97.8%; in the experiment with M14 melanoma, 93.6%; with HCT-15 colon, 100%; in the experiment on SNB-75 CNS it was 73.7%; in the experiment with SNB-19 CNS, 97.1%. Further, the growth with U251 CNS is 103%; with PC-3 prostate it was 91.7%; with SK-MEL-5 melanoma it was 100%; in the experiment with SK-MEL-28 melanoma it was 102%.
For `O=C(NNc1ccccc1)n1c(=O)c2ccccc2c(=O)n1-c1ccccc1`, the growth in the experiment on DU-145 prostate is 104%; in the experiment on K-562 leukemia, 45.8%; with MALME-3M melanoma, 96.5%; in the experiment on RXF 393 renal, 109%; in the experiment on SF-268 CNS it was 92.8%; in the experiment on SF-295 CNS, 87.2%. Further, the growth with SF-539 CNS was 97.5%; in the experiment with UACC-257 melanoma, 77.6%; in the experiment with M14 melanoma it was 100%; with HCT-15 colon, 91.4%; in the experiment on HT29 colon, 98.8%; in the experiment on SNB-75 CNS it was 80.3%. The growth in the experiment with U251 CNS was 94.1%; in the experiment with PC-3 prostate, 92.6%; with SK-MEL-5 melanoma, 101%; with UACC-62 melanoma it was 91.2%; in the experiment on SK-MEL-28 melanoma, 104%.
As to `N#Cc1c(-c2cccc(Cl)c2Cl)cc(-c2c[nH]c3ccccc23)[nH]c1=O`, the growth in the experiment with DU-145 prostate was 68.1%; in the experiment with K-562 leukemia, 30.1%; in the experiment on MALME-3M melanoma it was 54.4%; in the experiment on RXF 393 renal, 36.8%; in the experiment on SF-268 CNS it was 89.7%; with SF-295 CNS, 51.7%. The growth is 68.1% in the experiment with SF-539 CNS; 101% in the experiment with UACC-257 melanoma; 34.7% in the experiment on M14 melanoma; 49.7% with HCT-15 colon; 110% in the experiment with HT29 colon; 79.6% in the experiment with SNB-75 CNS. Moreover, the growth was 68.9% in the experiment on U251 CNS; 26.5% with PC-3 prostate; 51.6% in the experiment with SK-MEL-5 melanoma; 47.7% in the experiment on UACC-62 melanoma; 83.5% in the experiment with SK-MEL-28 melanoma.
Take `COc1ccc(C(=O)/C=C/c2ccc(Cl)c(Cl)c2)cc1S(N)(=O)=O`: the growth with DU-145 prostate is 25.2%; with MALME-3M melanoma, 28%; with MDA-MB-231 breast, 20.7%; in the experiment with RXF 393 renal it was -69.2% (active); in the experiment with SF-268 CNS, 24.6%; in the experiment on SF-295 CNS it was 7.4% (active). The growth in the experiment with SF-539 CNS is -86.5% (active); in the experiment with UACC-257 melanoma, 1.95% (active); with M14 melanoma, -70.9% (active); in the experiment with HCT-15 colon, -37.9% (active); in the experiment with HT29 colon, -50.3% (active); in the experiment with SNB-75 CNS it was 6.46% (active). Besides, the growth in the experiment on SNB-19 CNS is 5.07% (active); in the experiment on U251 CNS, -95.8% (active); in the experiment on PC-3 prostate, 10.1%; in the experiment on UACC-62 melanoma it was -4.38% (active); in the experiment with LOX IMVI melanoma, -69% (active); in the experiment with SK-MEL-28 melanoma, -33.7% (active).
On to `COc1ccc2nc(Nc3cccc(NC(=O)c4ccc(CN5CCCN(C)CC5)c(C(F)(F)F)c4)c3)ccc2c1`, for which the growth with DU-145 prostate was -54.2% (active); in the experiment on K-562 leukemia it was -18.6% (active); with MALME-3M melanoma, -58.3% (active); with RXF 393 renal it was -82.9% (active); in the experiment on SF-268 CNS, -9.02% (active); with SF-295 CNS, -53.9% (active). Further, the growth was -56.2% (active) in the experiment on SF-539 CNS; -34% (active) with UACC-257 melanoma; -49.4% (active) in the experiment with M14 melanoma; -64.7% (active) in the experiment on HCT-15 colon; -35.3% (active) in the experiment on SNB-75 CNS; -76.4% (active) in the experiment on SNB-19 CNS. The growth is 1.47% (active) in the experiment with U251 CNS; -57% (active) with PC-3 prostate; -69.2% (active) with SK-MEL-5 melanoma; -61.1% (active) in the experiment with UACC-62 melanoma; -74.9% (active) with SK-MEL-28 melanoma.
Take `O=C(Cn1c(/C=C/c2cccc([N+](=O)[O-])c2)nc2ccccc2c1=O)Nc1ccccc1`: the growth in the experiment on DU-145 prostate is 69.4%; with MALME-3M melanoma it was 75.1%; in the experiment with MDA-MB-231 breast, 33.8%; with RXF 393 renal, 55.5%; in the experiment with SF-268 CNS, 78.5%; with SF-295 CNS, 68.5%. Moreover, the growth with SF-539 CNS was 8.73% (active); in the experiment on UACC-257 melanoma, 104%; in the experiment with M14 melanoma it was 70.6%; with HCT-15 colon, 66.2%; in the experiment with HT29 colon it was 71.1%; in the experiment on SNB-75 CNS it was 70.1%. Further, the growth with SNB-19 CNS was 81.3%; in the experiment on U251 CNS it was 11.8%; in the experiment on PC-3 prostate it was 78.4%; in the experiment with UACC-62 melanoma, 50.9%; in the experiment with LOX IMVI melanoma, 33%; with SK-MEL-28 melanoma, 85.4%.
